Inconclusive results are not listed. The source made the active and inactive calls. Calls follow the shape of the dose curve; as a rule, active = well fitted curve in the direction sought with a large enough effect; inconclusive = small, poorly fitted or top-dose-only effect, or another doubt; inactive = no such curve, though single readings can be large; an effect the other way counts as inactive or inconclusive.
Also: nearly all actives have a fitted effect of over 35% in size.
Potency is read from the fitted curve at half-maximal effect.

The nature of one experiment: Quantitative High-Throughput drug screen in 47 multiple myeloma cell lines against the NCATS MIPE library collection: KHM11_PLB cell viability assay (AID 1918962). As to conditions: KHM11 myeloma cell viability, CellTiter-Glo ATP luminescence, 48 h; series mostly up to 45.8 µM; viability, % of DMSO control: at the top concentration. The method, boiled down:
(§1)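 CellTiter-Glo luminescence (ATP) after 48 h compound exposure, 37C/5% CO2; 500 cells/well; MIPE 4.0 approved/investigational drugs pinned in; DMSO = 100%, media only = 0% viability.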
(In general: Cellular ATP, detected with luciferase, serves as a proxy for viable cell number.)
For the molecule `O=C(Nc1ncc(-c2cc(C(F)F)nn2-c2c(Cl)cccc2Cl)s1)C1CC1`, the Potency is 0.935 µM (active).
The same measure, in the same setting: the value for `Cc1[nH]nc2ccc(-c3cncc(OC[C@@H](N)Cc4ccccc4)c3)cc12` was 0.235 µM (active); that for `Nc1ncnc2c1c(-c1cccc(OCc3ccccc3)c1)cn2C1CC(CN2CCCC2)C1` (stereo not drawn) was 5.26 µM (active).
Same read-out and setting: to `COc1cc(C)c(Sc2cnc(NC(=O)c3ccc(CNC(C)C(C)C)cc3)s2)cc1C(=O)N1CCN(C(C)=O)CC1` (stereo not drawn) belongs 18.7 µM (active).
Still for that read-out and setting: to `COc1cc2c(Oc3ccc(-c4cnc(Nc5ccc(F)cc5)n(C)c4=O)cc3F)ccnc2cc1OCCCN1CCOCC1` belongs 8.33 µM (active); to `C[C@@H]1COC(Nc2ccc3ncnc(Nc4ccc(OCc5nccs5)c(Cl)c4)c3c2)=N1`, 16.6 µM (active); to `COc1cc2c(NC3CCN(C(C)C)CC3)nc(C3CCCCC3)nc2cc1OCCCN1CCCC1`, 4.69 µM (active).
Turning to `Cc1cc(C(=O)N2CCN(c3cccc(Cl)c3)CC2)n(-c2ccccc2)n1`, the Potency was 0.418 µM (active).
On the same count and under the same terms, the value for `O=C(Cc1ccc(-c2ccc(OCCN3CCOCC3)cc2)cn1)NCc1ccccc1` was 0.469 µM (active).
Same read-out and setting: to `Cn1cc(-c2[nH]c3cc(NC(=O)[C@H](N)C4CCCCC4)cc4c3c2C=NNC4=O)cn1` belongs 1.48 µM (active); to `CNC(=O)c1ccccc1Nc1nc(Nc2ccc(N3CCOCC3)cc2OC)ncc1Cl`, 7.43 µM (active); to `CC(C)c1ccccc1Cc1cc(C(=O)Nc2ccc(S(=O)(=O)c3ccccc3C(C)(C)C)cc2)c(O)c(O)c1O`, 7.43 µM (active).
Still for that read-out and setting: to `Nc1ccn([C@@H]2O[C@H](CO)[C@H](O)C2(F)F)c(=O)n1` belongs 5.9 µM (active); to `O=C(CCCCCCC(=O)Nc1ccc([C@H]2O[C@@H](CSc3nc(-c4ccccc4)c(-c4ccccc4)o3)C[C@@H](c3ccc(CO)cc3)O2)cc1)NO`, 14.8 µM (active); to `CCS(=O)(=O)c1cccc(-c2cc(C(=O)NC3CCN(C)CC3)c(C)c3[nH]c4ncc(C)cc4c23)c1`, 0.526 µM (active).
Regarding `COc1cc2ncnc(Nc3ccc(F)c(Cl)c3)c2cc1NC(=O)C=CCN1CCCCC1`, the Potency was 3.32 µM (active).
Still for that read-out and setting: the value for `C#Cc1cccc(Nc2ncnc3cc(OC)c(OCCCCCCC(=O)NO)cc23)c1` was 0.372 µM (active); that for `CC=C1NC(=O)[C@H]2CSSCCC=C[C@H](CC(=O)N[C@H](C(C)C)C(=O)N2)OC(=O)[C@H](C(C)C)NC1=O` was 0.0166 µM (active).
Still for that read-out and setting: to `O=c1[nH]nc(Sc2ncc([N+](=O)[O-])s2)n1-c1ccc2c(c1)OCCO2` belongs 2.09 µM (active); to `CC[C@@]1(O)C(=O)OCc2c1cc1n(c2=O)Cc2cc3cc(O)ccc3nc2-1`, 0.59 µM (active); to `COc1ccc(-c2cc3c(C)nc(N)nc3n(C3CCC(OCCO)CC3)c2=O)cn1` (stereo not drawn), 0.0296 µM (active).
Same read-out and setting: to `OCc1ccc(-c2ccc(-c3ccc(CO)s3)o2)s1` belongs 6.62 µM (active); to `CN1CCN(c2cc(C(=O)Nc3ccc4c(c3)-c3c(c(C(N)=O)nn3-c3ccc(F)cc3)CC4)c(Cl)cn2)CC1`, 5.9 µM (active); to `Cc1cnc(Nc2ccc(F)cc2Cl)nc1-c1c[nH]c(C(=O)N[C@H](CO)c2cccc(Cl)c2)c1`, 0.526 µM (active).
For `COc1ccc(CC2c3cc(OC)c(OC)cc3CC[N+]2(C)CCC(=O)OCCCCCOC(=O)CC[N+]2(C)CCc3cc(OC)c(OC)cc3C2Cc2ccc(OC)c(OC)c2)cc1OC` (stereo not drawn), the viability, % of DMSO control was 95.7% [at 5.15 µM] (inactive).
For `CN(C)CC=CC(=O)Nc1cc2c(Nc3ccc(F)c(Cl)c3)ncnc2cc1O[C@H]1CCOC1`, the Potency is 7.43 µM (active).
As to `CC(C)c1cc(C(=O)N2Cc3ccc(CN4CCN(C)CC4)cc3C2)c(O)cc1O`, the Potency is 0.0935 µM (active).
With `Clc1cccc(-c2nnnn2Cc2cccnc2)c1Cl`, the “viability, % of DMSO control” value is 97.1% (inactive).
`N#CCNC(=O)c1ccc(-c2ccnc(Nc3ccc(N4CCOCC4)cc3)n2)cc1`: the Potency is 4.69 µM (active).
The same measure, in the same setting: to `Nc1ncnc2c1c(-c1cnc3[nH]ccc3c1)nn2C1CCCC1` belongs 0.296 µM (active); to `NC1(Cc2ccc(Cl)cc2)CCN(c2ncnc3[nH]ccc23)CC1`, 2.96 µM (active); to `COc1ccc2c(c1)CC[C@@H](CN(C)CC(=O)O)[C@H]2c1ccccc1`, 0.662 µM (active).
`Nc1cc(C(F)(F)F)c(-c2cc(N3CCOCC3)nc(N3CCOCC3)n2)cn1`: the Potency is 1.05 µM (active).
Take `COc1cccc2c(NCc3ccccc3)nc(-n3c(N)nc4ccccc43)nc12`: the Potency was 3.32 µM (active).

The nature of the next experiment: Quantitative High-Throughput drug screen in 47 multiple myeloma cell lines against the NCATS MIPE library collection: JIM3_ECACC cell viability assay (AID 1918963). The note with it: JIM3 myeloma viability, CellTiter-Glo ATP, 48 h; series mostly up to 45.8 µM; viability, percent of control: at the top concentration. Summed up:
as §1
For the molecule `O=C(Nc1ncc(-c2cc(C(F)F)nn2-c2c(Cl)cccc2Cl)s1)C1CC1`, the Potency is 0.264 µM (active).
The same measure, in the same setting: the value for `Cc1[nH]nc2ccc(-c3cncc(OC[C@@H](N)Cc4ccccc4)c3)cc12` was 2.09 µM (active).
Still for that read-out and setting: the value for `Nc1ncnc2c1c(-c1cccc(OCc3ccccc3)c1)cn2C1CC(CN2CCCC2)C1` (stereo not drawn) was 0.0833 µM (active); that for `COc1cc(C)c(Sc2cnc(NC(=O)c3ccc(CNC(C)C(C)C)cc3)s2)cc1C(=O)N1CCN(C(C)=O)CC1` (stereo not drawn) was 4.18 µM (active); that for `COc1cc2c(Oc3ccc(-c4cnc(Nc5ccc(F)cc5)n(C)c4=O)cc3F)ccnc2cc1OCCCN1CCOCC1` was 5.9 µM (active).
On the same count and under the same terms, to `C[C@@H]1COC(Nc2ccc3ncnc(Nc4ccc(OCc5nccs5)c(Cl)c4)c3c2)=N1` belongs 2.35 µM (active).
Turning to `COc1cc2c(NC3CCN(C(C)C)CC3)nc(C3CCCCC3)nc2cc1OCCCN1CCCC1`, the Potency is 8.33 µM (active).
On the same count and under the same terms, to `Cc1cc(C(=O)N2CCN(c3cccc(Cl)c3)CC2)n(-c2ccccc2)n1` belongs 0.418 µM (active); to `O=C(Cc1ccc(-c2ccc(OCCN3CCOCC3)cc2)cn1)NCc1ccccc1`, 0.0166 µM (active); to `Cn1cc(-c2[nH]c3cc(NC(=O)[C@H](N)C4CCCCC4)cc4c3c2C=NNC4=O)cn1`, 5.26 µM (active).
Still for that read-out and setting: to `CNC(=O)c1ccccc1Nc1nc(Nc2ccc(N3CCOCC3)cc2OC)ncc1Cl` belongs 0.209 µM (active); to `CC(C)c1ccccc1Cc1cc(C(=O)Nc2ccc(S(=O)(=O)c3ccccc3C(C)(C)C)cc2)c(O)c(O)c1O`, 4.18 µM (active); to `Nc1ccn([C@@H]2O[C@H](CO)[C@H](O)C2(F)F)c(=O)n1`, 0.526 µM (active).
Still for that read-out and setting: the value for `O=C(CCCCCCC(=O)Nc1ccc([C@H]2O[C@@H](CSc3nc(-c4ccccc4)c(-c4ccccc4)o3)C[C@@H](c3ccc(CO)cc3)O2)cc1)NO` was 23.5 µM (active).
Regarding `CCS(=O)(=O)c1cccc(-c2cc(C(=O)NC3CCN(C)CC3)c(C)c3[nH]c4ncc(C)cc4c23)c1`, the Potency is 0.935 µM (active).
For the molecule `COc1cc2ncnc(Nc3ccc(F)c(Cl)c3)c2cc1NC(=O)C=CCN1CCCCC1`, the Potency is 6.62 µM (active).
As for `C#Cc1cccc(Nc2ncnc3cc(OC)c(OCCCCCCC(=O)NO)cc23)c1`, the Potency is 2.35 µM (active).
Turning to `CC=C1NC(=O)[C@H]2CSSCCC=C[C@H](CC(=O)N[C@H](C(C)C)C(=O)N2)OC(=O)[C@H](C(C)C)NC1=O`, the Potency was 0.0469 µM (active).
Still for that read-out and setting: to `O=c1[nH]nc(Sc2ncc([N+](=O)[O-])s2)n1-c1ccc2c(c1)OCCO2` belongs 2.64 µM (active); to `CC[C@@]1(O)C(=O)OCc2c1cc1n(c2=O)Cc2cc3cc(O)ccc3nc2-1`, 1.66 µM (active); to `COc1ccc(-c2cc3c(C)nc(N)nc3n(C3CCC(OCCO)CC3)c2=O)cn1` (stereo not drawn), 0.0662 µM (active).
As to `OCc1ccc(-c2ccc(-c3ccc(CO)s3)o2)s1`, the Potency was 16.6 µM (active).
As for `CN1CCN(c2cc(C(=O)Nc3ccc4c(c3)-c3c(c(C(N)=O)nn3-c3ccc(F)cc3)CC4)c(Cl)cn2)CC1`, the Potency is 6.62 µM (active).
Still for that read-out and setting: the value for `Cc1cnc(Nc2ccc(F)cc2Cl)nc1-c1c[nH]c(C(=O)N[C@H](CO)c2cccc(Cl)c2)c1` was 16.6 µM (active).
With `COc1ccc(CC2c3cc(OC)c(OC)cc3CC[N+]2(C)CCC(=O)OCCCCCOC(=O)CC[N+]2(C)CCc3cc(OC)c(OC)cc3C2Cc2ccc(OC)c(OC)c2)cc1OC` (stereo not drawn), the viability, percent of control is 105% [at 5.15 µM] (inactive).
Turning to `CN(C)CC=CC(=O)Nc1cc2c(Nc3ccc(F)c(Cl)c3)ncnc2cc1O[C@H]1CCOC1`, the Potency is 8.33 µM (active).
Still for that read-out and setting: to `CC(C)c1cc(C(=O)N2Cc3ccc(CN4CCN(C)CC4)cc3C2)c(O)cc1O` belongs 0.187 µM (active).
With `Clc1cccc(-c2nnnn2Cc2cccnc2)c1Cl`, the “viability, percent of control” value was 110% (inactive).
Take `N#CCNC(=O)c1ccc(-c2ccnc(Nc3ccc(N4CCOCC4)cc3)n2)cc1`: the Potency is 13.2 µM (active).
The same measure, in the same setting: the value for `Nc1ncnc2c1c(-c1cnc3[nH]ccc3c1)nn2C1CCCC1` was 4.69 µM (active); that for `NC1(Cc2ccc(Cl)cc2)CCN(c2ncnc3[nH]ccc23)CC1` was 2.96 µM (active); that for `COc1ccc2c(c1)CC[C@@H](CN(C)CC(=O)O)[C@H]2c1ccccc1` was 1.66 µM (active).
The same measure, in the same setting: the value for `Nc1cc(C(F)(F)F)c(-c2cc(N3CCOCC3)nc(N3CCOCC3)n2)cn1` was 0.743 µM (active).
Take `COc1cccc2c(NCc3ccccc3)nc(-n3c(N)nc4ccccc43)nc12`: the Potency is 2.96 µM (active).

The values above are taken from PubChem BioAssay (NCATS).
